PubChem BioAssay (NCATS)
Inconclusive results are not listed. Calls come from the whole dose curve; as a rule, active = well fitted curve in either direction with a large enough effect (not every such curve was filed as active); inconclusive = small, poorly fitted or top-dose-only effect, or another doubt; inactive = flat fitted curve, though single readings scatter.

Test: Stat Signaling Pathway (AID 446);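 note: SIE-controlled beta-lactamase reporter measured as 460/530 nm FRET emission ratio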
Conditions: ME-180 (cervical carcinoma) SIE beta-lactamase reporter, IL-6 stimulated, 5 h; at 17.2 µM (top of the series) unless noted
Method in brief: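 Compound effects on IL-6-induced STAT reporter activity were measured in ME-180 cells. After overnight culture, cells were co-treated with 40 pM IL-6 for 5 hrs before beta-lactamase substrate loading at room temperature.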
% is set by controls: 0 for no effect and ±100 for the full control effect.

activity, negative = inhibition, inactive:
COC(=O)c1c(-n2cnnn2)sc(C)c1C 6.13%, Clc1ccc2nc(CSc3nc4ccccc4o3)cn2c1 -8.83%, COC(=O)C(C)Sc1nc2c(c(=O)n(C)c(=O)n2C)n1CCC(C)C (stereo not given) -10.8%, CCOC(=O)CC1=NC(=O)CS1 4.4%, Cc1cc(COc2ccccc2OCCN2CCN(C)CC2)no1 -0.578%, S=c1[nH]nc(-c2ccco2)n1Cc1ccccc1 21.7%, CC1(C)CC(=O)C(C=NCCN2CCN(C(=O)C34CC5CC(CC(C5)C3)C4)CC2)=C(O)C1 7.24%, Cc1cc(C)nc(CC(N)=O)n1 -0.0254%, CN(C)c1ccc(C2C3C(=O)N(c4ccc(C(=O)O)cc4)C(=O)C3ON2c2ccccc2)cc1 (stereo not given) 5.33%, C=CCNc1sc(C(=O)C2CC2)c(N)c1C#N -6.27%, O=C(NCCCN1CCOCC1)C1(c2ccccc2)CCOCC1 5.62%, CCOc1ccc(-n2c3nc4ccccc4nc3c3c(=O)n(Cc4ccco4)cnc32)cc1 -2.34%, Nc1nnnn1/N=C/c1ccccn1 -2.26%, CCN(CC)c1ncc(C)c(=O)[nH]1 7.65%, OCCNC1=NCCN1 1.85%, O=C(OCCN1CCOCC1)c1ccc(OCCN2CCOCC2)cc1 -3.54%, COc1ccc2cnn(-c3ccccc3C)c(=O)c2c1OC 24.1%, Cc1c(/C(O)=C2/C(=O)C(=O)N(CCN3CCOCC3)C2c2cccnc2)cnn1-c1ccccc1 (stereo not given) -0.626%, NC(=O)C1CCN(CCC(=O)Nc2ccc(Br)cc2)CC1 5.95%, COc1cccc(N2C(=O)C(O)=C(C(C)=O)C2c2ccc(OC)c(OC)c2)c1 (stereo not given) 0.326%, COc1ccc(Cn2c(CCCO)nc3ccccc32)cc1OC -4.44%, Cc1nc(SCC(=O)Nc2ccc3c(c2)OCO3)c(C#N)c2c1CCCC2 -15.4%, COc1ccc2c(c1)[nH]c1c(=O)n(CC3CCCO3)cnc12 (stereo not given) 2.17%, C=CCOC(=O)C1=C(C)NC(SCC(=O)N(CC)CC)=C(C#N)C1c1ccco1 (stereo not given) -6.01%, CCCC1C(c2ccc(OC)cc2)C(C#N)(C#N)C2(C#N)CC1(N)NC2=O (stereo not given) -5.79%, CC1CN(c2oc(-c3ccccc3Cl)nc2C#N)CC(C)O1 (stereo not given) 9.86%, C=CCOC(=O)C1=C(C)OC(N)=C(C#N)C1c1ccoc1 (stereo not given) -0.879%, N#Cc1nc(COc2ccc(Br)cc2)oc1NCCN1CCOCC1 1.36%, CCOC(=O)c1cc2c(=O)n3cccc(C)c3nc2n(Cc2cccnc2)c1=N 12%, O=S(=O)(c1ccccc1)N(CC(O)CN1CCCCC1)c1ccccc1 (stereo not given) 3.01%, O=C(c1cccc(Cl)c1)N1CCN(C(=O)c2ccccc2F)CC1 -11.1%, O=C1C=C(O)CC(c2cccs2)C1 (stereo not given) -2.06%, CC(=O)C1=C(O)C(=O)N(Cc2cccnc2)C1c1ccccc1Cl (stereo not given) 1.82%, N#Cc1nc(-c2cccs2)oc1NCCN1CCOCC1 5.17%, CC(C)CC(C(=O)O)C(C)CC(=O)Nc1ccn(-c2ccccc2)n1 (stereo not given) 7.28%, COc1cccc(/C=C2/CN(C)CC3=C2OC(N)=C(C#N)C3c2cccc(OC)c2)c1 (stereo not given) -1.9%, COc1ccc(OC)c(C2/C(=C(/O)c3cnn(-c4ccccc4)c3C)C(=O)C(=O)N2CCN(C)C)c1 (stereo not given) 3.03%, COC(=O)c1ccccc1NC(=O)C1COc2ccccc2O1 (stereo not given) 2.58%, Cc1cccc(OCC(=O)NCC(=O)n2nc(C)cc2C)c1 4.06%, Cn1c(N)c(C#N)c(C#N)c1-c1ccccc1 -8.46%
